The record followed here is PubChem BioAssay (NCI).

This is part of a sample that, as a whole, favours compounds with a hit. Of some 83,000 tested, about 20% had one in any assay.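 In brief: 96-well plates, 48 h treatment, single concentration, percent growth endpoint.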 A number with no mark means an inactive call. Activity calls are given as the source filed them.

This test relates to MCF7 breast. Description: NCI-60 one-dose screen, 48 h (100 = growth as untreated, 0 = no growth, -100 = all killed). The settings on record: 10 µM unless noted. Here is the method: Growth inhibition of the MCF7 human tumor cell line is measured as a screen for anti-cancer activity. Cells are grown in 96 well plates and exposed to the test compound for 48 hours. Compounds are tested at a single concentration, which is 10^-5 M for most compounds. The reported endpoint is percent growth (GI% or GIPRCNT), where numbers from 0 - 100% represent growth inhibition, and numbers from -100% - 0 represent cell death. For example, a value of 40 represents 60% growth inhibition. A value of 0 means no net growth occurred over the course of the experiment. A value of -40 indicates 40% of cells at the beginning of the experiment died by the end of the experiment. A value of -100 means all cells are dead at the end of the experiment.
NCI-60 Human Tumor Cell Lines Screen was performed using the standard one-dose NCI protocol, which is described in more detail at https://dtp.cancer.gov/discovery_development/nci-60/default.htm.
Compounds with GIPRCNT values below 10 were considered active. Activity score was based on GIPRCNT using the following formula: […]
Score is 0 for GIPRCNT values of 100 or above, 50 for GIPRCNT values of 0, and 100 for GIPRCNT values of -100.
As to `COc1ccc(/C=C/C(=O)CCC(=O)O)cc1OC`, the growth was 97.1%. The value for `COc1ccc(C(=O)O)cc1.[Ag]` was 100%; that for `Nc1c(C(=O)C[C@@H](N)CO)ccc2c1C(=O)CCO2` was 22.5%.

On to `COc1ccc2c(c1)sc1nc(-c3ccccc3)c(-c3cccc4ccccc34)n12`, for which the growth is 27.7%.

On to `CC(C)(C)[Si](C)(C)OC1[C@@H](O[Si](C)(C)C(C)(C)C)[C@@H](CNC(=O)NC(=O)NC(=O)CCl)O[C@H]1n1cnc2c(NC(=O)Nc3ccccc3)ncnc21` (stereo not given in full), for which the growth is 37.8%. `CC1=CCC2C1CC=C(C)C(CC[C@H]1[C@@](C)(O)CCC3OC(C)(C)[C@H](OC(=O)c4ccccc4)CC[C@@]31C)C2(C)C` (stereo not given in full): the growth is 74.9%.

For `COc1cc(/C=C\c2cc(/C=C\c3ccc(O)c(OC)c3)n(C(=O)Nc3ccc(C(F)(F)F)cc3)n2)ccc1O`, the growth was 22.9%. For `COc1ccc([C@H]2c3[nH]c4ccccc4c3C[C@H]3C(=O)N(CCCCCCC(=O)NO)CC(=O)N23)cc1` the value was 29.9%; for `C/C(=N\Nc1ccc([N+](=O)[O-])cn1)c1ccc(N)cc1`, 85%; for `O=c1c2cc(Br)cc(Br)c2nc(-c2ccc(Cl)cc2)n1/N=C/c1cccc(F)c1`, 52.5%. The value for `COc1cc(OC)c(C(=O)/C=C/c2cccc(OC(C)=O)c2)cc1CC=C(C)C` was 44.6%; that for `c1ccc(-c2ccc(-c3ccccc3)[nH]2)cc1` was 85.9%.

As to `Cc1cc(Nc2c3ccccc3nc3ccccc23)ccc1NS(C)(=O)=O`, the growth was 27.4%. The value for `COc1ccc(NC(=O)Cn2c(=O)sc3c(-c4ccc(Cl)cc4)cc(-c4ccc(Cl)cc4)nc32)cc1` was 89.2%.

Take `COc1ccc(-c2nc3ccccc3n3cccc23)cc1`: the growth is 81.9%.

In the case of `COC(=O)C(Br)(C(=O)OC)C(Br)C(Br)C(Br)c1ccccc1` (stereo not given), the growth is 18.3%. Turning to `CC(=O)O[C@@H]1CC2C(C)(C)CCCC2(C)C2=C1C(=O)C(C(C)C)=CC2=O` (stereo not given in full), the growth is 3.73% (active). The value for `OC(CCCCCCCCC(O)CN1CCc2ccccc2C1)CN1CCc2ccccc2C1` (stereo not given) was 95.9%; that for `CCOC(=O)C1=C(C)NC(=S)NC1c1ccccc1` (stereo not given) was 99.7%. The value for `COc1ncnc2[nH]cc(CN3CCN(c4ccc(F)cc4)CC3)c12` was 103%. For `O=C(Nc1cccc(C2=NCCN2)c1)c1ccc(N=Nc2ccc(C(=O)Nc3cccc(C4=NCCN4)c3)cc2)cc1` the value was 62.4%. As to `COc1ccc(-c2cnc(-c3ccncc3-c3cccc(OC)c3)o2)cc1`, the growth is 16.4%. For `COc1cc(Nc2ncccc2/C=C/C(=O)c2cc(OC)c(OC)c(OC)c2)cc(OC)c1OC` the value was 9.35% (active); for `O=C1CCCN1C(O)CCN(Cc1ccccc1)Cc1ccc(Cl)cc1` (stereo not given), 94.1%; for `CCOC(=O)Nc1ccc2nc(N3CCCCCC3)sc2c1`, 19.5%. As for `CS(=O)(=O)c1ccc(C(=O)N/N=C/c2ccccc2O)cc1`, the growth is 22.5%. For `CC(C)CCC(=O)[C@@H](C)[C@H]1[C@@H](OC2OCC(O)C(O)C2NS(C)(=O)=O)C[C@H]2[C@@H]3CC=C4C[C@@H](O)CC[C@]4(C)[C@H]3CC[C@]12C` (stereo not given in full) the value was 17.1%; for `Cn1c(-c2ccccc2)cc(=O)n1-c1ccccc1`, 93.6%. The value for `CCCCCCCCCCCCC1CCC(=O)O1` (stereo not given) was 93.4%; that for `C=CCCCCOc1cccc(/C=C2\N=C3SCCCN3C2=O)c1` was 88.9%; that for `Oc1ccccc1-c1nnc(COc2ccc(Cl)cc2Cl)o1` was 20.6%. The value for `COc1ccc(-c2cc(C(=O)Nc3ccc(Br)cc3)nc3[nH]c(=O)sc23)cc1` was 24.3%.

For the molecule `CCN(CC)c1ccc(/C=N/N=C(N)N)cc1`, the growth is 15.4%.

In the case of `CN1CCCN(CCNc2nccc(-c3c(-c4cccc(O)c4)nc4sccn34)n2)S1(=O)=O`, the growth is 74.1%. The value for `COc1cc(-c2nn(C(=O)NCCN3CCN(C)CC3)cc2-c2ccncc2)ccc1Cl` was 76.5%; that for `CCN1C(=O)N(CC)C2C1NC(=O)N2/N=C/C=C/c1ccccc1` (stereo not given) was 12%; that for `COC(=O)CSc1ccc(Cl)cc1` was 97.2%. The value for `O=C1C=CN2C(=O)CC=CC2[C@@H]1O` (stereo not given in full) was 96.5%; that for `COc1cccc(N2CCN(c3ncnc4cc[nH]c34)CC2)c1` was 46.7%; that for `COc1cc(CN2CCC(N3CCCC3=O)c3ccccc32)cc(OC)c1OC` (stereo not given) was 70.9%.
